Compound activity as filed in PubChem.
Only some compounds are listed: those with a hit (about 7.1% of all), similar ones and a draw of the others.
MARV entry inh – Marburg virus entry inhibition | Marburg virus pseudotype entry/binding inhibition, cell-based | Potency, µM (doses to about 49.2 µM), most hits filed as inhibitors | 18,000 compounds, 6.5% hits | AID 720532
LASV entry inh – Lassa virus entry inhibition; Lassa virus pseudotyped entry inhibition, cell-based qHTS; Potency, µM (titrated, usually from 49.2 µM), usual class: inhibitors; 18,000 compounds, 4.1% hits; AID 720533
Numbers stand for hits; – = inactive; ? = inconclusive; · = no result shown; ! = a repeat was not active; [ ] = remark or other dose. The call rests on the fitted dose curve; tested in HEK293 cells.

SMILES	MARV entry inh	LASV entry inh
CN(C)c1ccc(-c2nc(N(C)Cc3ccco3)c3ccccc3n2)cc1	?	–
C1CCC(C(CC2CCCCN2)C2CCCCC2)CC1 (centres undefined)	3.98µM	?
CNC(C)CCC=C(C)C (centres undefined)	?	–
C=C1C(=O)OC2CC1C(OC(C)=O)CC(C)=CCCC(C)=CCC[C@@]2(C)O (some centres undefined)	16µM	11µM
C[C@@H](Cc1ccccc1)NCCC(c1ccccc1)c1ccccc1	7.9µM	?
CN1C[C@H](CNC(=O)OCc2ccccc2)C[C@@H]2c3cccc4c3c(cn4C)C[C@H]21	14.1µM!	?
CC1(C)N=C(N)N=C(N)N1c1ccc(Cl)cc1	7.1µM	11µM
C=C1C(=O)OC2C=C(C)CCC=C(C)CCC12 (centres undefined)	–	–
CO[C@@H]1CC[C@@]2(C)[C@@H](CC[C@@]3(C)[C@H]2CC=C2[C@H]4CC(C)(C)[C@H](O)[C@@H](OC(C)=O)[C@]4(CO)[C@H](O)C[C@]23C)[C@@]1(C)CO (tested in a mixture with another compound)	–	–
C#CCCCON=C1C[C@@H](O)[C@@H](O)[C@@H]2[C@H]3C(=O)N(C(C)(C)C)C(=O)[C@@H]3CC[C@H]12	–[8.59 µM]	–[8.59 µM]
C[C@@H]1[C@@H]2Cc3ccc(O)cc3[C@@]1(C)CCN2CC1CC1	–	–
C[C@H]1CC[C@H]2C(=O)N(Cc3ccc(Cl)cc3)C[C@H](O)CN2[C@H]1c1ccc(Br)cc1	–[8.59 µM]	–[8.59 µM]
O=S1(=O)c2ccc(Br)cc2N2CCC[C@@H]2CN1Cc1ccc(Cl)cc1	?	–
CC1=CC[C@@H](C)O[C@@]2(C1)C(=O)Nc1cccc(Br)c12	–[8.59 µM]	–[8.59 µM]
C=CC[C@@H]1C=C[C@H](ON=C(C)CCN2CCCc3nc(C)c(C)cc32)[C@H](CO)O1	–[8.59 µM]	–[8.59 µM]
C[C@@H]1[C@@H](c2ccccc2)Cc2nc3ccccc3nc2C[C@H]1C(=O)N1CCCC1	–[8.59 µM]	–[8.59 µM]
O=C1[C@@H]2[C@H]3[C@H](O)[C@H](O)CC(=NOC[C@@H](O)COCc4ccco4)[C@@H]3CC[C@H]2C(=O)N1Cc1ccccc1	–[8.59 µM]	–[8.59 µM]
CCCCCCCCCCC1=C(C)C(=O)C(OC)=C(OC)C1=O	–	–
COc1ccc(-c2ccnc(-n3ncc(C(=O)NCc4cccnc4)c3C3CC3)n2)cc1F	–	?
Nc1ccc(CCN2CCN(c3cccc(C(F)(F)F)c3)CC2)cc1	–	?
c1ccc(CCCN2CCN(CCOC(c3ccccc3)c3ccccc3)CC2)cc1	11µM	28µM
CC(=O)c1ccc(C(=O)NCC2Cc3cccc(-c4ncccn4)c3O2)cc1 (centres undefined)	?	–
CC(NN)c1ccccc1 (centres undefined)	–	–
CCN1CCCC1CNC(=O)c1cc(S(N)(=O)=O)ccc1OC (centres undefined)	–	–
COc1cccc([C@@H]2Oc3ccc(Br)cc3C[C@@H]2OC(=O)Nc2cc(OC)c(OC)c(OC)c2)c1	–[8.59 µM]	–[8.59 µM]
SMILES	MARV entry inh	LASV entry inh
O=C(Nc1cc(C(=O)Nc2ccc(S(=O)(=O)O)cc2S(=O)(=O)O)cc(C(=O)Nc2ccc(S(=O)(=O)O)cc2S(=O)(=O)O)c1)Nc1cc(C(=O)Nc2ccc(S(=O)(=O)O)cc2S(=O)(=O)O)cc(C(=O)Nc2ccc(S(=O)(=O)O)cc2S(=O)(=O)O)c1	–	–
Cc1ccc2c(=O)c3ccccc3n(CCCN)c2c1C	10µM	10µM!
CCCCCCCc1cc2ccccc2c2c(C(=O)OC)c(-c3ccccc3)c(C(=O)OC)n12	?	–[8.59 µM]
Cc1c(C(=O)NCCN2CCC(c3ccccc3)CC2)cnn1-c1nccc(-c2cccs2)n1	12.6µM	–
CC(C)[C@@]1(NC(=O)[C@@H]2C[C@H]3c4cccc5[nH]cc(c45)C[C@@H]3N(C)C2)O[C@]2(O)[C@H]3CCCN3C(=O)CN2C1=O	?	–
CC(=O)C1=CN(CCC=Cc2ccccc2)C(=O)NC1c1ccccc1 (centres undefined)	?	–[8.59 µM]
CC(C)[C@@]1(NC(=O)[C@@H]2C[C@@H]3c4cccc5[nH]cc(c45)C[C@H]3N(C)C2)O[C@@]2(O)[C@@H]3CCCN3C(=O)[C@H](Cc3ccccc3)N2C1=O	7.08µM	35.5µM!
CCOc1ccc2nc3cc(N)ccc3c(N)c2c1	–	–
COC(=O)c1ccc(O)cc1	–	–
O=C(NN=C1C[C@@H](O)[C@H](O)[C@H]2[C@@H]3C(=O)N(c4cccc(Oc5ccccc5)c4)C(=O)[C@@H]3CC[C@H]12)OCc1ccccc1	–[8.59 µM]	·
C=CC[C@@H]1C=C[C@H](ON=C(C)CCN2CCc3nc(CC)c(CC)cc3C2)[C@H](CO)O1	?	–[8.59 µM]
CCOC(=O)CN1C(=O)[C@]2(OCCC=C[C@@H]2C)c2cc(OC)ccc21	–[8.59 µM]	–[8.59 µM]
CCCC1CCCCN1 (centres undefined)	–	–
C=C1C(=O)O[C@H]2[C@H]1CC/C(C)=C\CC[C@@]1(C)O[C@@H]21	14µM	7.9µM
COc1ccccc1N1CCN(CCCCN2C(=O)CCC2=O)CC1	–	–
OC[C@H]1O[C@@H](n2cnc3c(NCc4ccccc4)ncnc32)[C@H](O)[C@@H]1O	28.2µM	?
C#Cc1ccccc1C[C@]1(C(=O)OC)C=C[C@H](C)[C@@H](c2ccccc2Br)N1C(=O)C(F)(F)F	–[8.59 µM]	–[8.59 µM]
Cc1ccc(C(=O)Nc2ccc(S(=O)(=O)O)c3cc(S(=O)(=O)O)cc(S(=O)(=O)O)c23)cc1NC(=O)c1cccc(NC(=O)Nc2cccc(C(=O)Nc3cc(C(=O)Nc4ccc(S(=O)(=O)O)c5cc(S(=O)(=O)O)cc(S(=O)(=O)O)c45)ccc3C)c2)c1	3.1µM!	–
CC(C)=CCC1=C(O)c2ccccc2C(=O)C1=O	5.01µM	?
c1ccc(C(O[C@H]2CCCN(CCc3ccc4c(c3)OCO4)C2)c2ccccc2)cc1	?	–
COc1ccc(C2Sc3ccccc3N(CCN(C)C)C(=O)[C@@H]2OC(C)=O)cc1 (some centres undefined)	?	–
Cc1cc(-c2ccccn2)cc(C)c1C=Cc1cncc(-c2nn[nH]n2)c1	–	–
O=C(O)CCC(=O)c1ccc(-c2ccccc2)cc1	0.1µM!	–
Cc1scc2c1N(C(=O)CN1CCN(C)CC1)c1ccccc1NC2=O	–	–
CCC(/C=C1\Sc2ccc(OC)cc2N1CCO)=C\c1sc2ccc(OC)cc2[n+]1CCO	–	–
SMILES	MARV entry inh	LASV entry inh
C=CCN1Cc2ccccc2Oc2ccc(Cl)cc2S1(=O)=O	–	–
Oc1ccc2c3c1O[C@H]1c4c(c5ccccc5n4Cc4ccccc4)C[C@]4(O)[C@H](C2)N(CC2CC2)CC[C@@]314	11µM	16µM
COC(=O)[C@@]1(O)C[C@@H]2O[C@@]1(C)n1c3ccccc3c3c4c(c5c6ccccc6n2c5c31)C(=O)NC4	14µM	–
CCC1=C[C@@H]2CN(C1)Cc1c([nH]c3ccccc13)[C@@](C(=O)OC)(c1cc3c(cc1OC)N(C)[C@H]1[C@@](O)(C(=O)OC)[C@H](OC(C)=O)[C@]4(CC)C=CCN5CC[C@]31[C@@H]54)C2	1.4µM!	13µM!
O=C(O)c1cc(C(=O)O)c(C(=O)N(Cc2cccc(Oc3ccccc3)c2)[C@H]2CCCc3ccccc32)cc1C(=O)O	–	–
Cc1ccc(NC(=O)c2ccoc2)cc1-c1ccc(C(=O)NCC2CC2)cc1	–	?
CC(C)C[C@H](CO)NS(=O)(=O)c1cccc(Cl)c1F	–	–
Cc1cc(=O)oc2cc(OCc3cn(CC(=O)c4ccc(O)cc4)nn3)ccc12	–	–
C=C(C)C(=O)C=Cc1ccc(Br)cc1	–[8.59 µM]	–[8.59 µM]
COc1cccc(CS(=O)(=O)c2ccccc2)c1	–	–
O=C(c1cccs1)N1C[C@@H](n2cc(-c3ccc(F)cc3)nn2)[C@@H](O)C[C@@H]1c1ccc(Cl)cc1	?	–
C[C@@H]1OC(OC2CC[C@@]3(C)C(CC[C@@]4(C)C3CC=C3C5CC(C)(C)CC[C@]5(C(=O)OC5OCC(O)[C@@H](O)[C@@H]5OC5O[C@@H](C)[C@H](O[C@H]6OC(CO)C(O)C(O)C6O)C(O)C5O)C(O)C[C@@]34C)C2(C)C)C(O)C(O)[C@H]1OC1OCC(O)C(O)[C@H]1O (some centres undefined)	?	11.2µM
